TDP43 rescue: qHTS of TDP-43 Inhibitors | TDP-43 expressing yeast growth rescue, BacTiter-Glo, 24 h | Potency, µM (top dose mostly 46.1 µM), for the others: at the highest dose growth rescue (activation), actives largely listed as activators | actives 1.8% (n = 410,000); also: % of control where 0% means no effect; nearly all actives have a fitted effect of over 50% in size
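In this qHTS, compounds that restore growth of yeast expressing TDP-43 appear as activators. Cells (OD600=0.02, galactose medium, raffinose-pregrown) are incubated with compound 24 hr at 30 deg C and growth is quantified by BacTiter-Glo.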
FUS suppressor: qHTS for Suppressors of FUS Proteinopathy: Primary screen using FUS-linked yeast assay; actives 0.24% (n = 390,000); S. cerevisiae FUS-expressing, growth rescue, OD600, 24 h; AID 1347120, 2019; Potency, µM (top dose mostly 76.6 µM), hits mostly activators;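 also: plate controls were DMSO vehicle for no effect and reference control for full effect; nearly all actives have a fitted effect of over 55% in size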
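Compound concentration series was pinned onto galactose-induced FUS-expressing yeast seeded at OD 0.005. Plates sat 24hr at 30C; absorbance at 600 nm gave growth. DMSO served as background control.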
Abeta yeast res: qHTS for compounds that reverse cellular toxicity of Amyloid beta (A-beta) peptide in yeast: Primary Screen; yeast expressing A-beta42, growth rescue, OD600, 48 h; response scale: 0% DMSO, 100% iron-clioquinol control; Potency, µM (titrated, usually from 46.1 µM), most hits filed as activators; actives 0.063% (n = 410,000); AID 1347071, 2019; also: nearly all actives have a fitted effect of over 55% in size
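Growth rescue measured by 600 nm absorbance after 48 h yeast culture at 30 C with compound. Values normalized between DMSO and an equimolar ferric chloride plus clioquinol control.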
aSyn rescue: qHTS of alpha-syn Inhibitors; Yeast expressing alpha-synuclein, growth rescue, BacTiter-Glo, 24 h; Potency, µM (doses to about 46.1 µM), for inactives: at the top dose growth rescue (activation), most hits filed as activators; actives 0.14% (n = 370,000); also: % of control where 0% means no effect; nearly all actives have a fitted effect of over 65% in size
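Galactose-induced alpha-syn yeast (OD600=0.02, raffinose-pregrown) + pinned cpd, 24 hr, 30 deg C; growth by BacTiter-Glo luminescence. Growth restoration scores as activation.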
Starred values were filed as active, the others as inactive; i = inactive; ? = inconclusive; . = no result given; [ ] = remark or other dose. Sampled rows, rich in hits. Any-hit rate of the full collection: about 2.1%. Calls follow the shape of the dose curve; as a rule, active = well fitted curve in the direction sought with a large enough effect; inconclusive = small, poorly fitted or top-dose-only effect, or another doubt; inactive = no such curve, though single readings can be large; an effect the other way counts as inactive or inconclusive. Potency is read from the fitted curve at half-maximal effect.

SMILES	TDP43 rescue	FUS suppressor	Abeta yeast res	aSyn rescue
O=C(Cc1ccc(Cl)cc1)Nc1ccc(Cl)cn1	15%	i	i	-10%
COc1ccc(C(C)(O)c2nc(-c3ccc(F)c(Cl)c3)cs2)cc1 (stereo not given)	18µM*	i	?	-11%
CC1CCC(C(O)(C(=O)O)C2CCCCC2)CC1C (stereo not given)	18µM*	.	i	14%
NC(=S)N/N=C/c1cccc(Br)c1	20µM*	i	i	7%
Cc1ccccc1NC(=O)C1CCN(S(=O)(=O)c2ccccc2)CC1	6%	i	i	.
Cc1cccc(C(=O)NC(=S)N2CCc3ccccc3C2)c1	20µM*	i	?	-2%
Cc1noc(C)c1COC(=O)Cc1ccc(Cl)c(Cl)c1	10µM*	i	i	25%
CN(C)c1ccc(/C=C/c2cc[n+](C)c3ccc4ccccc4c23)cc1	.	.	.	-71%
Cc1ccc(Cl)cc1N1CCN(C(=O)CCn2c(=O)c3cccn3c3cccnc32)CC1	?	i	i	.
COc1ccc(C2CC2/C(C)=N/OC(=O)C2CC2)cc1 (stereo not given)	14µM*	i	i	-20%
Cc1ccc(-n2ncc(C(=O)Nc3ccc4c(c3)OCCO4)c2C2CCN(C(=O)OC(C)(C)C)CC2)cc1	-1%	i	i	.
Cc1cc(C(=O)C(=O)Nc2nnc(C(C)C)s2)c(C)n1-c1ccccc1	-11%	?	i	.
O=[N+]([O-])c1ccc(S(=O)(=O)Nc2ccncc2)cc1	15%	i	i	2%
COc1ccc(NC(=O)c2ccc(OC(=S)N(C)c3ccc(OC)cc3)cc2)cc1	-6%	i	i	-7%
Cc1ccc(Nc2nc(-c3sc(N)nc3C)cs2)cc1	16%	?	i	-20%
Cc1ccccc1-c1ccc(CN2C(C)C(=O)N(Cc3cn(Cc4ccco4)nn3)CCS2(=O)=O)cc1 (stereo not given)	35µM*	?	i	?
COC(=O)c1cc(C)oc1C	.	i	.	.
COc1ccc(CNc2ccc(C)cc2)cc1Br	18µM*	i	i	1%
COC(=O)c1cc(OC)c(OC)c(OC)c1NC(=O)c1cc(=O)n(C)c(=O)n1C	-12%	i	i	.
CCOC(=O)[C@@]12CCC3=C1N(CCC3)C(=O)[C@H](CC(=O)N1CCC(c3ccccc3)CC1)C2	.	i	.	.
COC(=O)c1ccc2nc(-c3ccc(OC)c(OC)c3)c(Cc3ccc(C)cc3)n2c1	22µM*	i	i	6%
COc1ccc(Cl)cc1NC(=S)NCCSc1ccc(C)cc1	22µM*	.	i	-6%
COc1ccc(C(=O)c2ccccc2)cc1Br	13µM*	i	i	3%
COc1cccc(CNC(=O)c2cnc(N3CCCCC3)c3ccccc23)c1	12%	i	i	.
O=c1n(Cc2ccccc2)nc2n1-c1ccccc1OC2	?	i	i	.
SMILES	TDP43 rescue	FUS suppressor	Abeta yeast res	aSyn rescue
COc1ccc(Cl)cc1NC(=O)COC(=O)C1CC1	25%	i	?	-1%
Cc1cc(-n2c(C)cc(C(=S)N3CCOCC3)c2C)ccc1Br	20µM*	.	i	-2%
COc1ccc(C(=O)NC(=S)NNC(=O)[C@H]2C[C@@H]2c2ccccc2)cc1OC	28%	i	?	18µM*
CN(C)/[N+]([O-])=N/Oc1ccc([N+](=O)[O-])cc1[N+](=O)[O-]	.	.	.	-47%
CCOC(=O)N1CCN(C(=O)C[C@H]2C[C@@]3(C(=O)OC)C(=C[C@H](C(C)C)O[C@@H]3C3CC3)N(Cc3ccc4c(c3)OCO4)C2=O)CC1	.	i	.	.
O=C(Nc1nccs1)C1CCN(S(=O)(=O)c2ccc(F)cc2)CC1	-6%	i	i	4%
CC(=O)Oc1ccc(-c2csc(Nc3ccc(Cl)cn3)n2)cc1	13µM*	i	i	-13%
S=C1SCN(Cc2cccnc2)CN1Cc1ccccc1	25µM*	i	i	-10%
CCN1C(=NCc2cccc(C(F)(F)F)c2)N[C@@H](c2cccc(C(F)(F)F)c2)C(C(=O)OC)=C1C	.	.	.	-4%
O=C(CSc1c[nH]c2ccccc12)N1CCCc2ccccc21	22µM*	i	i	20%
CC1(C)SC2c3ccccc3C(=O)N2[C@@H]1C(=O)NC1CC1 (stereo not given in full)	1.3µM*	i	i	-5%
COc1ccc(C(=O)NNC(=S)NC(=O)c2ccc(Br)o2)cc1OC	3.5µM*	i	i	8%
O=S(=O)(c1ccc2[nH]c3c(c2c1)CCCC3)N1CCCCC1	-10%	i	i	0%
Cc1oc2ccc(O)c(CN(C)Cc3ccccc3)c2c1C(=O)Nc1cccc(C(F)(F)F)c1	4%	i	i	.
COc1ccc(Nc2nc(-c3sc(C)nc3C)cs2)c(OC)c1	16µM*	i	i	-14%
CC(C)=CCC/C(C)=C/CNCC(=O)N1c2ccccc2[C@]2(c3ccccc3)C[C@@H]3C(=O)N(C/C=C(\C)CCC=C(C)C)CC(=O)N3[C@H]12	.	13µM*	.	.
CC(C)(C)c1ccc2c(c1)OC(C(=O)N/N=C\c1ccc(-c3cccc(C(=O)O)c3)o1)CO2 (stereo not given)	3%	?	i	0%
Cc1ccc(CSc2ncnc3c2cnn3Cc2ccccc2)cc1C	1µM*	i	i	-1%
Cc1ccc(C)c(N2CCN(C(=O)c3cccc(-n4c(C)nc5cccnc54)c3)CC2)c1	20%	?	i	.
COCCn1c(=NC(=O)CSC(C)=O)sc2cc(OC)ccc21	?	i	?	5%
COc1ccc(C)cc1NC(=O)C(Sc1nnc(-c2ccncc2)n1-c1ccc(Cl)cc1)c1ccccc1 (stereo not given)	-1%	22µM*	i	7%
Cc1cc(C)c(S(=O)(=O)NCCc2sc3nc(-c4ccc(F)cc4)nn3c2C)c(C)c1	20µM*	i	?	.
O=[N+]([O-])c1nn(-c2ccccc2)n(O)c1=NC1CCN(Cc2ccccc2)CC1	4%	i	i	-4%
Cc1ccc(CN(C#N)c2nc(C)cc(C)n2)cc1	35µM*	i	i	6%
Cc1nc2sccn2c(=O)c1S(=O)(=O)NCc1ccc(F)cc1	20%	i	i	.
CCOC(=O)C1CCN(C2=NC(=O)/C(=C/c3ccc(Cl)cc3)S2)CC1	20µM*	i	i	6%
O=C(NNC(=S)Nc1cccc(C(F)(F)F)c1)c1cccc(Cl)c1	8.9µM*	i	i	-7%
CCOC(=O)C1=C(COC(=O)c2ccc([N+](=O)[O-])s2)NC(=O)NC1C (stereo not given)	20µM*	i	i	-74%
Cc1ccc(Cn2c(Cc3ccccc3)nc3ccccc32)cc1	-6%	i	i	-13%

High-throughput results deposited in PubChem by National Center for Advancing Translational Sciences (NCATS).
